From PubChem BioAssay
HT1080 IDH1KD tx: qHTS for induction of synthetic lethality in tumor cells producing 2HG: qHTS for the HT-1080-IDH1KD cell line. HT-1080 IDH1 knockdown viability, ATP luminescence, 48 h. Potency, µM (top dose mostly 46.1 µM), without a hit: at the top dose activity, negative = toxicity, actives largely listed as cytotoxic. hit rate 2% among 360,000. AID 686971, 2013;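 further: potency means the concentration at half of the fitted maximal effect; 0% = DMSO wells and -100% = cell-free medium wells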
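After a 2 h attachment period, IDH1KD HT-1080 cells took pin-transferred compound for 48 h at 37 °C; ATP-based luminescence after 10 min room-temperature reagent incubation reported viability.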
IL-1B inflam inh: qHTS for Inhibitors of Inflammasome Signaling: IL-1-beta AlphaLISA Primary Screen; activity change, % at 57.5 µM; AID 743279, 2014; hit rate 4.7% among 360,000; THP-1 LPS/ATP IL-1B secretion, AlphaLISA, 16 h; hits give low values; in the data active means activity change below about -50%; inconclusive means mostly about -30% to -49%
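THP-1 cells pretreated 1 hr with compounds (up to 57.5 uM final), then stimulated with LPS (250 ng/mL final) plus ATP (1.25 mM final); secreted IL-1B measured by AlphaLISA after 16 hr, decreased signal indicating inhibition.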
DT40 TDP1 CPT: qHTS for Inhibitors of human tyrosyl-DNA phosphodiesterase 1 (TDP1): qHTS in cells in presence of CPT | hit rate 12% among 420,000 | Potency, µM (doses to about 46.2 µM), inactives show at the top dose activity change, negative = growth inhibition, actives largely listed as inhibitors | chicken DT40 Tdp1-/-;hTDP1 cells + 20 nM CPT, ATP luminescence, 48 h; further: potency means the concentration at half of the fitted maximal effect; nearly all actives have a fitted effect of over 55% in size
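Cell growth measured by CellTiter-Glo luminescence after a minimum 48 h, 37 C compound exposure with 20 nM CPT in Tdp1-knockout DT40 cells stably expressing hTDP1, seeded 400/well; qHTS titration format.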
TDP1 cell noCPT: qHTS for Inhibitors of human tyrosyl-DNA phosphodiesterase 1 (TDP1): qHTS in cells in absence of CPT; DT40 Tdp1-/- hTDP1 cells, no CPT, ATP luminescence, 48 h; Potency, µM (series often up to 46.2 µM), for inactives: at the top dose activity change, negative = growth inhibition, usual class: inhibitors; hit rate 15% among 420,000; AID 686978, 2013; further: potency means the concentration at half of the fitted maximal effect; nearly all actives have a fitted effect of over 55% in size
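Cells were dispensed at 400 per well, compounds added by pin tool, plates incubated ≥48 hr at 37 °C, then CellTiter-Glo added for 30 min at room temperature before luminescence reading. Line: DT40 Tdp1-/- complemented with hTDP1; camptothecin omitted.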
HT1080NT lethal: qHTS for induction of synthetic lethality in tumor cells producing 2HG: qHTS for the HT-1080-NT fibrosarcoma cell line. HT-1080-NT fibrosarcoma viability, CellTiter-Glo ATP luminescence, 48 h. Potency, µM (series often up to 46.1 µM), without a hit: top-dose activity, negative = less viability, hits mostly cytotoxic. hit rate 1.6% among 360,000. AID 686970, 2013;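 further: NT is the 2HG producing partner of a matched IDH1 knockdown line; potency means the concentration at half of the fitted maximal effect; 0% = DMSO-treated cells and -100% = media-only wells without cells; nearly all actives have a fitted effect of over 55% in size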
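750 cells/well, RPMI + 5% FBS; 2 h settle, compound pin-transfer, 48 h at 37 degrees C. CellTiter-Glo 10 min RT, luminescence. Normalized to DMSO and media-only wells.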
* = called active by the depositor; ? = inconclusive; nt = not tested or not shown; [ ] = remark or other dose. Most compounds without a hit are left out; they make up all but 19% or so of the library. Unless noted, the call rests on the fitted dose curve; in most records, active means well fitted curve in the direction sought with a large enough effect; inconclusive means small, poorly fitted or top-dose-only effect, or another doubt; inactive means no such curve, though single readings can be large; an effect the other way counts as inactive or inconclusive. Unless noted, on the % scale 0 is the no-effect control and ±100 the full control effect.

SMILES	HT1080 IDH1KD tx	IL-1B inflam inh	DT40 TDP1 CPT	TDP1 cell noCPT	HT1080NT lethal
NC(=O)c1ccc(=O)n(C2OC(CO)C(O)C2O)c1 (configuration not stated)	?	-8.0	?	-10.5%	3.1%
Cc1cccc(OCCn2c(-c3ccc(Cl)cc3)nc3ccccc3c2=O)c1	nt	nt	-10.4%	-0.2%	nt
O=C(NCCNC(=O)c1ccc(Cl)cc1Cl)c1cnccn1	3.5%	12.5	0.9%	1.7%	17.9%
O=C(CSc1n[nH]c(-c2ccncc2)n1)NCCc1ccccc1	16.4%	0.0	?	?	14.8%
CCOC(=O)C(=CNc1ccc(N2CCOCC2)cc1)C(=O)OCC	0.9%	-0.8	?	16.4µM*	-2.2%
COc1ccc(NC(=O)c2cccc(N3C(=O)C4C5C=CC(C5)C4C3=O)c2)cc1Cl (configuration not stated)	6.5%	33.3	23.1µM*	16.4µM*	12.7%
CN(C)c1ccc(C=Nc2ccc(/C=C3\C=Cc4ccccc43)cc2)cc1	nt	nt	-28.6%	?	nt
CC(Sc1nc2ccccc2s1)C(=O)N(C)Cc1ccccc1 (configuration not stated)	-23.4%	-66.8*	-5.4%	-27.0%	-19.5%
CCc1cccc(C)c1NC(=O)CSc1nnc(CC)n2c1cc1occc12	nt	nt	?	18.4µM*	nt
O=C(C[n+]1ccccc1Br)c1ccc2c(c1)CCCC2	nt	nt	?	20µM*	nt
Nc1nnc(CC(=O)N/N=C/c2ccc(-c3ccccc3)o2)s1	16.0%	0.0	-5.5%	2.0%	11.7%
Cc1nnc(-c2ccco2)c2cn(-c3cccc(Br)c3)nc12	-2.3%	nt	?	23.1µM*	-14.9%
Cc1cccc(Cn2c(SCC(=O)Nc3ccccc3)nc3c2c(=O)[nH]c(=O)n3C)c1	-12.0%	?	?	20.6µM*	-13.8%
c1ccc(OCCNc2nc(NCC3CC3)nc3ccsc23)cc1	?	?	4.61µM*	4.61µM*	20.6µM*
C=CCN1CCN(C(=O)c2ccc3c(c2)OCO3)CC1	13.4%	4.9	-10.7%	16.6%	7.4%
C[C@]12C(=O)N(c3ccc(Cl)cc3)C(=O)N1[C@@H]1c3ccccc3OC[C@@H]1[C@H]2c1ccccc1	-1.3%	-1.8	?	23.1µM*	0.2%
COc1ccc(CNC(=O)C[C@H]2C(=O)N(Cc3ccc(OC)cc3)C[C@@H]2Cc2ccccc2)cc1	0.0%	4.8	20.6µM*	8.91µM*	0.1%
COc1ccccc1CNC(=O)c1ccc(-c2ccccc2Cl)o1	-15.0%	0.0	?	?	-22.6%
COc1ccc(CNC(=O)c2cc(-c3cc(C)cc(C)c3O)n[nH]2)cc1	-3.3%	-68.5*	?	?	-3.7%
N#Cc1c(-c2ccccc2Cl)noc1/C=C/Nc1ccc(C(=O)O)cc1	4.4%	-25.8	-10.3%	14.1%	-1.1%
O=c1ccc2cc(S(=O)(=O)N3CCN(c4ccc(Cl)cc4)CC3)ccc2o1	-14.1%	22.5	-1.3%	-18.4%	3.8%
Cc1ccc(-n2c(C)cc(C(=O)OCC(=O)N3CCOCC3)c2C)cc1	-2.3%	-0.5	-4.2%	-11.6%	-5.7%
Cn1nnnc1SCCNCc1cc(Br)ccc1OCc1ccccc1Cl	nt	nt	23.1µM*	16.4µM*	nt
Cc1cccc2sc(N(CCCN(C)C)C(=O)c3cc4ccccc4oc3=O)nc12	-21.4%	0.0	23.1µM*	?	-14.5%
NC(c1csc(Nc2ccccn2)n1)C1CCCCC1 (configuration not stated)	?	-68.1*	14.6µM*	16.4µM*	-21.3%
O=C(C1CCC1)N1CCN(S(=O)(=O)c2ccc(Br)cc2Cl)CC1	-9.3%	-20.5	?	?	-0.4%
